Compound activity as filed in PubChem.
Sampled rows, rich in hits. Any-hit rate of the full collection: about 5.3%.
HP1b chromo inh = HP1-beta chromodomain-methylated histone interaction inhibition. P83916. AlphaScreen HP1-beta / biotin-H3K9me3 peptide binding. 390,000 tested, 0.56% active. Potency, µM (doses to about 114 µM), without a hit: top-dose activity change, negative = inhibition, actives largely listed as inhibitors; further: potency means the concentration at half of the fitted maximal effect; nearly all actives have a fitted effect of over 70% in size
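Compound inhibition of the preformed complex between 50 nM HP1-beta and 50 nM biotinylated H3K9me3 peptide was read by AlphaScreen. Buffer was PBS pH 7.4 with 0.01% Tween-20. Incubations ran 30 min at room temperature, with 10 ug/mL donor/acceptor beads.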
JMJD2A Tudor = inhibitors of human JMJD2A Tudor domain. AID 504339. O75164. AlphaScreen JMJD2A-Tudor / H3K4me3 peptide binding. Potency, µM (doses to about 114 µM), inactives show top-dose activity change, negative = inhibition, hits mostly inhibitors. 390,000 tested, 4.4% active; further: potency means the concentration at half of the fitted maximal effect; on the % scale 0 is the no-effect control and ±100 the full control effect; nearly all actives have a fitted effect of over 50% in size
Six1-Eya2 inh = inhibitors of human Six1/Eya2 interaction. AlphaScreen GST-Six1/His-Eya2 binding, biochemical; active compounds read low. activity change, % (test concentration not listed). 360,000 tested, 0.56% active. AID 651725; in the data active means activity change below about -65%; inconclusive means mostly about -30% to -63%; further: on the % scale 0 is the no-effect control and ±100 the full control effect
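Compounds are tested against tagged Six1 and Eya2 proteins bridged by glutathione donor and nickel acceptor beads; after a one-hour incubation at 37 °C without light, AlphaScreen emission is recorded.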
CtBP-E1A blk = CtBP/E1A binding inhibition; AlphaScreen GST-E1A/His-CtBP binding, 1536-well; active compounds read low; activity change, % (no concentration beside the values); 340,000 tested, 0.49% active; AID 651724; in the data active means activity change below about -65%; inconclusive means mostly about -30% to -63%; further: on the % scale 0 is the no-effect control and ±100 the full control effect
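Steps: dispense buffer (Tris pH 8.0, NaCl 300 mM, TCEP 1 mM, BSA, Tween 20); add 5X protein mix (GST-E1A, His-CtBP, 125 nM each); pin 23 nL compound; 2 h at 37 °C, dark; add 5X beads (50 ug/mL); 1 h; read.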
BAZ2B block = BAZ2B (human) inhibition. 360,000 tested, 4.4% active. AID 504333. Q9UIF8. AlphaScreen BAZ2B-H3K14Ac peptide displacement. Potency, µM (series often up to 114 µM), without a hit: at the highest dose activity change, negative = inhibition, usual class: inhibitors; further: potency means the concentration at half of the fitted maximal effect; on the % scale 0 is the no-effect control and ±100 the full control effect; nearly all actives have a fitted effect of over 60% in size
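BAZ2B (50 nM) with biotin-H3(5-23)K14Ac peptide (50 nM) in PBS pH 7.4, 0.01% Tween-20, preformed 30 min, then compound 30 min at room temperature; top concentration 110uM. AlphaScreen streptavidin donor/nickel chelate acceptor beads (10 ug/mL final), 20 min dark, signal read.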
TDP1 block = TDP1 (human) enzyme inhibition; AID 485290; 350,000 tested, 0.28% active; Potency, µM (top dose mostly 130 µM), for inactives: at the top dose activity change, negative = inhibition, hits mostly inhibitors; recombinant TDP1, AlphaScreen DNA substrate cleavage; Q9NUW8; further: potency means the concentration at half of the fitted maximal effect; on the % scale 0 is the no-effect control and ±100 the full control effect; nearly all actives have a fitted effect of over 40% in size
Target sequence (Q9NUW8 whole entry, looked up): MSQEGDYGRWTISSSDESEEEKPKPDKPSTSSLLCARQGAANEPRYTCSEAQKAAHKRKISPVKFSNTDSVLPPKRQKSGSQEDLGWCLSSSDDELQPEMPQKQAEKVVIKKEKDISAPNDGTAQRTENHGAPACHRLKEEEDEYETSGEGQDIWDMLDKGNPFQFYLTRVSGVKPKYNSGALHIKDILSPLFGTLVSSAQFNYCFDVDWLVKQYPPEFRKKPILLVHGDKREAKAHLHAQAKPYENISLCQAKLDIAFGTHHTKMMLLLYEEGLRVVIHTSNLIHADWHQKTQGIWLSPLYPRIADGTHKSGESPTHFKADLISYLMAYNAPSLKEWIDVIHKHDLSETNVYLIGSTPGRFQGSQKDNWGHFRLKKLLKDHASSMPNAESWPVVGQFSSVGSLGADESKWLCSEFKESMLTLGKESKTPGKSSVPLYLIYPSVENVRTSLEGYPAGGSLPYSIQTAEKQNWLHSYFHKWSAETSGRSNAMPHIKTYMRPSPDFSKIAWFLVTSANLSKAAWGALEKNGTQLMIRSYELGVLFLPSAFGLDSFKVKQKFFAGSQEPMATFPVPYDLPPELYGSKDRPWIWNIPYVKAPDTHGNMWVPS
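Enzyme-compound mixtures sat 15 min at room temperature, followed by a 5 min reaction with 15 nM final substrate and 10 min with AlphaScreen beads. Recombinant human Tdp1 was used at 1 nM final.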
The depositor's hits bear a star; [ ] = dose if it differs, or a comment. Unless noted, the call rests on the fitted dose curve; in most records, active means well fitted inhibition curve with a large enough effect; inconclusive means small, poorly fitted or top-dose-only effect; inactive means no such curve, though single readings can be large or run the other way.

What do the screens show for `CCNc1c(C(=O)O)ccc2c1C(=O)c1ccccc1C2=O`?
HP1b chromo inh: -30%; JMJD2A Tudor: -27%; Six1-Eya2 inh: -26; CtBP-E1A blk: -1; BAZ2B block: 35µM*; TDP1 block: 3%

What do the screens show for `O=c1cc(-c2cc3ccccc3o2)c2cc(O)ccc2o1`?
HP1b chromo inh: 29%; JMJD2A Tudor: -25%; Six1-Eya2 inh: -9; CtBP-E1A blk: -12; BAZ2B block: inconclusive; TDP1 block: 50µM*

How did CC(C)C[C@@H](CNCC(=O)[C@H](CC(=O)O)NC(=O)c1[nH]cnc1C(=O)N[C@H](CN)CC(C)C)NC(=O)c1nc[nH]c1C(=O)N[C@@H](C)C(=O)O do in these assays?
HP1b chromo inh: 65%; JMJD2A Tudor: inconclusive; Six1-Eya2 inh: -4; CtBP-E1A blk: -7

What do the screens show for `Cc1ccsc1/C=N/N1CCOCC1`?
HP1b chromo inh: 2%; JMJD2A Tudor: -21%; Six1-Eya2 inh: -1; CtBP-E1A blk: 0; BAZ2B block: -18%; TDP1 block: 5%

How did C=CC1=C[C@@H](O)C2OC2C12OCCCO2 (stereo partly drawn) do in these assays?
TDP1 block: 3%[21 µM]

What do the screens show for `Cc1cc(=O)[nH]c(/N=C(\N)Nc2ccc(Oc3ccccc3)cc2)n1`?
HP1b chromo inh: 25%; JMJD2A Tudor: 4%; Six1-Eya2 inh: 4; CtBP-E1A blk: 1; BAZ2B block: -9%

How did COc1ccc(C2CC(=O)Oc3c(C(CCN4CCOCC4)c4cc(OC)c(OC)c(OC)c4)c(OC)cc(OC)c32)cc1 (stereo not drawn) do in these assays?
HP1b chromo inh: 9%; JMJD2A Tudor: inconclusive; Six1-Eya2 inh: -16; CtBP-E1A blk: -20; BAZ2B block: -37%; TDP1 block: 10%

How did Cc1ccc(S(=O)(=O)c2nc(-c3ccccc3)oc2NCCCN2CCOCC2)cc1 do in these assays?
HP1b chromo inh: 37%; JMJD2A Tudor: inconclusive; Six1-Eya2 inh: -7; CtBP-E1A blk: -15; BAZ2B block: -32%; TDP1 block: 5%

What do the screens show for `COc1ccccc1N=Nc1[nH]c2ccc(C)cc2c1O`?
HP1b chromo inh: -1%; JMJD2A Tudor: inconclusive; Six1-Eya2 inh: -14; CtBP-E1A blk: -12; BAZ2B block: 50µM*; TDP1 block: 6%

Results for CC(C)NC(=O)C1CCCN(S(=O)(=O)c2ccc3c(ccn3C)c2)C1 (stereo not drawn) ?
HP1b chromo inh: 27%[57 µM]; JMJD2A Tudor: -4%; BAZ2B block: 2%; TDP1 block: 5%

What do the screens show for `O=C(O)c1ccc(CN2C(=O)c3cccc4c([N+](=O)[O-])ccc(c34)C2=O)cc1`?
HP1b chromo inh: 5%; JMJD2A Tudor: inconclusive; Six1-Eya2 inh: 3; CtBP-E1A blk: 3; BAZ2B block: 50µM*

Results for O=[N+]([O-])c1ccc(/C=C/C2=NN(c3ccccc3)C(c3ccco3)C2)cc1 (stereo not drawn) ?
HP1b chromo inh: -20%[57 µM]; JMJD2A Tudor: inconclusive; Six1-Eya2 inh: -12; CtBP-E1A blk: -7; BAZ2B block: 50µM*; TDP1 block: 1%

How did C=C/C1=C/Cc2ccccc2[C@H](C[N+](=O)[O-])C(C(C)=O)(C(=O)OC)C1 (stereo partly drawn) do in these assays?
TDP1 block: 2%

What do the screens show for `CCc1cccc(Nc2c([N+](=O)[O-])cc(C(=O)N3CC(=O)Nc4ccccc43)cc2[N+](=O)[O-])c1`?
HP1b chromo inh: inconclusive; JMJD2A Tudor: inconclusive; Six1-Eya2 inh: -9; BAZ2B block: 10µM*; TDP1 block: 7%

Results for OC(COCC1COc2ccccc2O1)CN1CCN(c2ccccc2)CC1 (stereo not drawn) ?
HP1b chromo inh: -5%; JMJD2A Tudor: inconclusive; Six1-Eya2 inh: 5; CtBP-E1A blk: 1; BAZ2B block: 79µM*; TDP1 block: 5%

Results for CCOc1cccc(C(=O)Nc2c(C(=O)c3ccc(OC)cc3)oc3ccccc23)c1 ?
HP1b chromo inh: 32%; JMJD2A Tudor: 21%; BAZ2B block: 18%; TDP1 block: 1%

Results for COC(=O)CCC(C)C1CCC2C3C(O)C[C@@H]4CC(O)CC[C@@]4(C)C3CC(O)[C@]12C (stereo partly drawn) ?
TDP1 block: 13%[56.1 µM]

What do the screens show for `CC(C)c1ccc(Nc2c(-c3ccccn3)nc3ccccn23)cc1`?
HP1b chromo inh: inconclusive; JMJD2A Tudor: 32µM*; BAZ2B block: 22µM*; TDP1 block: 18%

What do the screens show for `CCc1nnc2c(Nc3ccccc3Br)nc3ccccc3n12`?
HP1b chromo inh: 37%; JMJD2A Tudor: 17%; BAZ2B block: -1%; TDP1 block: 5%

How did Cc1c(C)n(Cc2ccccc2)c2ccc(C(=O)NCCCN3CCOCC3)cc12 do in these assays?
HP1b chromo inh: -4%; JMJD2A Tudor: 50µM*; Six1-Eya2 inh: -15; CtBP-E1A blk: -16; BAZ2B block: inconclusive; TDP1 block: 11%

How did COc1cc(NC(=O)c2ccc3c(SCC(=O)O)c4c(nc3c2)CCCC4)cc(OC)c1OC do in these assays?
HP1b chromo inh: 26%; JMJD2A Tudor: -29%; Six1-Eya2 inh: -14; BAZ2B block: -25%; TDP1 block: 5%

Results for COc1ccc(Cn2c(CNS(=O)(=O)c3ccc(Cl)s3)nc3cccnc32)cc1 ?
HP1b chromo inh: 35%[57 µM]; JMJD2A Tudor: 0%; BAZ2B block: -3%; TDP1 block: 12%

What do the screens show for `CC(=O)c1ccc(S(=O)(=O)Nc2cccc(-n3cnnn3)c2)cc1`?
HP1b chromo inh: 5%; JMJD2A Tudor: inconclusive; Six1-Eya2 inh: 0; CtBP-E1A blk: 4; BAZ2B block: 50µM*; TDP1 block: inconclusive

What do the screens show for `O=C(CSc1nnc2c(n1)[nH]c1ccccc12)Nc1ccc(N2CCOCC2)cc1`?
HP1b chromo inh: 0%; JMJD2A Tudor: 32µM*; Six1-Eya2 inh: -17; CtBP-E1A blk: -28; BAZ2B block: -31%; TDP1 block: 6%

What do the screens show for `COc1cc(N2C(=O)C=CC2=O)c(OC)cc1Cl`?
HP1b chromo inh: 10µM*; JMJD2A Tudor: 10µM*; Six1-Eya2 inh: -14; CtBP-E1A blk: -19; BAZ2B block: -15%; TDP1 block: -8%

Results for CCOC(=O)c1cnc2ccc(Cl)cc2c1Nc1ccc(OCC)cc1 ?
HP1b chromo inh: 13%; JMJD2A Tudor: -26%; BAZ2B block: -17%

How did Cc1oc2ncn(C)c(=O)c2c1C(=O)NCCCN1CCCC(C)C1 (stereo not drawn) do in these assays?
HP1b chromo inh: 14%; JMJD2A Tudor: -17%; BAZ2B block: 7%[57.1 µM]; TDP1 block: -3%

What do the screens show for `Cc1c(C(=O)O)cccc1-n1c(C)cc(/C=C(/C#N)C(=O)NCc2ccccc2)c1C`?
HP1b chromo inh: 17%; JMJD2A Tudor: -16%; Six1-Eya2 inh: 48; CtBP-E1A blk: -1; BAZ2B block: 56µM*; TDP1 block: -2%
